USP30 block: blocks human USP30 ubiquitin-rhodamine cleavage; inhibition, % at 25 µM; purified USP30, Ub-rhodamine cleavage fluorescence; hit rate 5.3% among 47,000; Q70CQ3
USP28 block: inhibitors of human USP28 deubiquitinase | hit rate 3% among 47,000 | Q96RU2 | purified USP28, Ub-rhodamine cleavage fluorescence, 30 min | inhibition, % at 25 µM
Target sequence (Q96RU2 whole entry, looked up): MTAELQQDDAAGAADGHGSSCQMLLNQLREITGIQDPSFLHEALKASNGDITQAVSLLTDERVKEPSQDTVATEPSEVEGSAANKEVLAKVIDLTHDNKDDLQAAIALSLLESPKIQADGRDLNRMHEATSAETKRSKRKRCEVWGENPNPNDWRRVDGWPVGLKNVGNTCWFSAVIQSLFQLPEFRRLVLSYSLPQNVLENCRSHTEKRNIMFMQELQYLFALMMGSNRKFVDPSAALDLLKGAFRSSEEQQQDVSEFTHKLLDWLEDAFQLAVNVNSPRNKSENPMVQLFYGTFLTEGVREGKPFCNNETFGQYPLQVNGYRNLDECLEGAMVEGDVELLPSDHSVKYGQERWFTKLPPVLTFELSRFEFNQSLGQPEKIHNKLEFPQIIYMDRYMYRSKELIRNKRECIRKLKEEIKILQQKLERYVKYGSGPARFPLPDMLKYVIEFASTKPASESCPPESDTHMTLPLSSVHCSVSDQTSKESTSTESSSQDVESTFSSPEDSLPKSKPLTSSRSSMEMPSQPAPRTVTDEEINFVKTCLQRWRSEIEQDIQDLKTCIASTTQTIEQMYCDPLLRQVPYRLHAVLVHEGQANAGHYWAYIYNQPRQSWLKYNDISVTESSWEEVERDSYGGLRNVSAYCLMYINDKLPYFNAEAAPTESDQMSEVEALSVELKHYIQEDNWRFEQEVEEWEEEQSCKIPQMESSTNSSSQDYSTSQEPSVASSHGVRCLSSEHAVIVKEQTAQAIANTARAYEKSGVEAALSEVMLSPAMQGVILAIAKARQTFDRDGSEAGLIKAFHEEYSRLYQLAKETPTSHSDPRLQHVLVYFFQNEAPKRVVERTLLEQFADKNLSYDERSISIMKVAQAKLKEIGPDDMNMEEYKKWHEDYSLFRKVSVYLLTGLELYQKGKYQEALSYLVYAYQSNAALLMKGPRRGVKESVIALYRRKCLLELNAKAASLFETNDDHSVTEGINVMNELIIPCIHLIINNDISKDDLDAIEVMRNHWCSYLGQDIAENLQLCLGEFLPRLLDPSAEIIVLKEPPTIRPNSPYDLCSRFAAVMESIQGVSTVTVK
* = called active by the depositor. Sampled rows, rich in hits. Any-hit rate of the full collection: about 7%. No stated cut-off is given here; in the data, active means inhibition above about 30%; inactive means the rest.

Cc1nc(-c2ccccc2)sc1C(=O)CSc1ccc(F)cc1 was read as USP30 block 32* and USP28 block 20.
`Cc1ccc(CNS(=O)(=O)c2ccc3c(c2)C(=O)N(C)c2ncccc2O3)cc1` gave USP30 block 1 and USP28 block 5.
`Fc1cccc(-n2cc(-c3noc(-c4ccccn4)n3)nn2)c1` gave USP30 block 89* and USP28 block 81*.
Screening COc1ccc(S(=O)(=O)N(CC(=O)NCc2ccc3c(c2)OCO3)c2ccc(F)cc2)cc1OC returned USP30 block 38* and USP28 block 20.
For O=C(COc1cccc(Cl)c1)N1CCSc2ccccc21 the results were USP30 block 36* and USP28 block 39*.
`COc1ncccc1CN(C)C(=O)Cc1c[nH]c2ccccc12` gave USP30 block 22 and USP28 block 6.
O=C(NCCN1CCOCC1)C1CCN(S(=O)(=O)c2ccc(Cl)cc2)CC1 was read as USP30 block 35* and USP28 block 6.
For c1coc(C(CNc2ncnc3sccc23)N2CCCCC2)c1 (stereo not given) the results were USP30 block -210 and USP28 block -42.
Cn1c(CCN2CCCC2)nc2cc(NC(=O)c3ccccc3)ccc21 was read as USP30 block -23 and USP28 block 3.
Screening O=C(COc1ccccc1-c1nnc(-c2ccccc2)o1)Nc1ccccc1F returned USP30 block 26 and USP28 block 0.
For COc1ccc(CC(=O)Nc2cnc3ccc(C(=O)NCc4ccncc4)cn3c2=O)cc1 the results were USP30 block -14 and USP28 block 2.
For CC(C(=O)Nc1cnn(C)c1)N1CC2(CCOCC2)Oc2ccccc2C1=O (stereo not given) the results were USP30 block 5 and USP28 block -5.
For CC1CCN(S(=O)(=O)c2ccc(C(=O)Nc3ccc(S(N)(=O)=O)cc3)cc2)CC1 the results were USP30 block 68* and USP28 block 21.
Screening CC(C)C12CN3CC(C(C)C)(CN(C1)C3[C@@H](O)[C@H](O)[C@H](O)[C@@H](O)CO)C2=O (stereo not given in full) returned USP30 block 30* and USP28 block 11.
For Cc1nc2ccccc2c(-c2ccccc2)c1C(=O)Nc1ccccc1 the results were USP30 block 38* and USP28 block 16.
COc1ccc(OCCN2CCN(C(=O)c3cn(-c4ccccc4)nc3-c3cccnc3)CC2)cc1 was read as USP30 block 0 and USP28 block 0.
For O=C(COC(=O)c1cccc(S(=O)(=O)N2CCc3ccccc32)c1)Nc1ccc(F)cc1[N+](=O)[O-] the results were USP30 block -66 and USP28 block -6.
Screening Cc1ccc(S(=O)(=O)N2CCCCC2)cc1NC(=O)Cc1cccc(F)c1 returned USP30 block -4 and USP28 block 60*.
O=c1cc(-c2cc3ccccc3oc2=O)c2ccc(O)cc2o1 was read as USP30 block 23 and USP28 block 13.
`O=C(COc1ccccc1)N1CC[C@@H]2CN(Cc3ccccc3)S(=O)(=O)[C@@H]2CC1` gave USP30 block -20 and USP28 block -18.
O=C(Nc1ccccc1F)NC1CCCc2ccccc21 (stereo not given) was read as USP30 block 40* and USP28 block 1.
For O=C(Nc1nnc2n1CCCS2)c1cccc(Cl)c1 the results were USP30 block 12 and USP28 block 59*.
CN1C(=O)COc2cc(-c3noc(C(=O)NCc4ccccc4)n3)ccc21 was read as USP30 block 19 and USP28 block 7.
Screening COc1ccccc1OCC(=O)Nc1cccc2ccc(C)nc12 returned USP30 block 34* and USP28 block 4.
CN1CCn2c(-c3cccnc3)cnc2C12CCN(S(=O)(=O)c1ccccc1)CC2 was read as USP30 block -2 and USP28 block 0.
`CCc1ccccc1N(CC)C(=O)c1cccc2c1SCCC2=O` gave USP30 block 33* and USP28 block 20.
For COc1ccc(-n2nnc(C(=O)Nc3cccc(F)c3)c2C)cc1 the results were USP30 block 27 and USP28 block 18.
COc1ccc2nc(N(Cc3ccncc3)C(=O)c3ccc(C)cc3)sc2c1 was read as USP30 block -67 and USP28 block -18.
Cc1ccc(C(=O)N2CCc3cnn(C)c3C2COCC2CC2)cn1 (stereo not given) was read as USP30 block -29 and USP28 block -9.
Cc1ccc(C)c(NC(=O)CSc2nnc(Cc3cccc4ccccc34)n2C)c1 was read as USP30 block 0 and USP28 block 45*.
`NC(=O)CNC(=O)c1cnc2n1CC(c1cccc(C(F)(F)F)c1)CC2` (stereo not given) gave USP30 block 3 and USP28 block -8.
`O=C(Nc1ccc(F)cc1Cl)c1nc(-c2ccncc2)no1` gave USP30 block 15 and USP28 block 16.
c1ccc(CCN2CCOC(Cn3cncn3)C2)nc1 (stereo not given) was read as USP30 block -28 and USP28 block -17.
For Nc1c(-c2ccc(Cl)cc2)cnc2nc(Sc3ncc(C(F)(F)F)cc3Cl)nn12 the results were USP30 block 33* and USP28 block 6.
O=C(OCCOc1ccccc1)c1ccc(-c2ccccc2)cc1 was read as USP30 block 21 and USP28 block 5.
O=C(NCCSc1ccc(Cl)cc1)c1cccc(F)c1 was read as USP30 block 18 and USP28 block 28.
For O=C(Nc1cc(C(F)(F)F)cc(C(F)(F)F)c1)c1ccc(-c2ccccn2)s1 the results were USP30 block 41* and USP28 block 12.
Screening CCCN1CNc2c(c(=O)[nH]c(=O)n2CCc2ccccc2)C1 returned USP30 block -11 and USP28 block -1.
Cc1ccc(S(=O)(=O)Nc2ccc(S(=O)(=O)Nc3ccc(F)cc3)cc2)cc1 was read as USP30 block 9 and USP28 block 13.
For O=C(Nc1ccccc1)N1CCCCCC1C1CCN(c2ncccc2[N+](=O)[O-])CC1 (stereo not given) the results were USP30 block 22 and USP28 block 14.
`COc1ccc(OCCCC(=O)Nc2ccccc2-c2nc3ccccc3[nH]2)cc1` gave USP30 block -123 and USP28 block -12.
`CCCCNc1ncnc2c1sc1nc(CCCC)c3c(c12)CC(C)(C)OC3` gave USP30 block 14 and USP28 block -4.
COc1ccc(Cc2nc(-c3ccc4nncn4c3)no2)c(Cl)c1 was read as USP30 block 5 and USP28 block 41*.
Screening O=C(NCc1ccc(F)cc1F)c1ccc(-c2cncnc2)nc1 returned USP30 block -20 and USP28 block -6.
Screening Cc1nc(N[C@@H](Cc2ccccc2)C(=O)O)c2oc3ccccc3c2n1 returned USP30 block -8 and USP28 block 0.
For Cc1cccc(OCCCSc2nc3ccc(C)cc3[nH]2)c1 the results were USP30 block 24 and USP28 block 28.
`Cc1c(Cl)cccc1NC(=O)CSc1nc2cn(C)nc2c(=O)n1CC1CC1` gave USP30 block 27 and USP28 block 13.
CC(C)CC1NC(=O)C2CC(O)CN2C1=O (stereo not given) was read as USP30 block 37* and USP28 block 20.
`O=C(NCc1ccc(N2CCOCC2)nc1)c1cc(Cl)ccc1F` gave USP30 block -92 and USP28 block -24.
